# Laboratory results from PubChem BioAssay (NCI).
# Values joined by “and” are separate entries in the source; they are usually repeats but may differ in a detail not shown here. Identical values can stand only once. The panel holds about 79,000 compounds, 15% with a hit somewhere; the sample as a whole holds those more often. More than one record can exist for a structure, and the calls need not agree. Active and inactive are the calls of the source. Cut-off read from the data, not from the text of the source: active = growth inhibition above about 70%; inactive = the rest.
# Key:
# [1] = NCI Yeast Anticancer Drug Screen. Data for the rad50 strain (AID 155);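 note: 0% = growth of vehicle-only cultures of the same strain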; details: S. cerevisiae rad50 strain growth inhibition, stronger effect = higher value
# Procedure, shortened: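 Genetically altered yeast (DNA repair pathway); compound treatment; growth inhibition vs vehicle ctrl.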
# [2] = NCI Yeast Anticancer Drug Screen. Data for the mec2-1 strain (AID 157); details: S. cerevisiae mec2-1 strain, stronger effect = higher value
# Procedure, shortened: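 Strain: mec2-1 (DNA repair/cell cycle alteration). Compound exposure, then growth measured; inhibition expressed relative to vehicle.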
# [3] = NCI Yeast Anticancer Drug Screen. Data for the sgs1 mgt1 strain (AID 161);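 note: 0% = growth of cultures given vehicle only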; details: S. cerevisiae sgs1 mgt1 strain, stronger effect = higher value
# Procedure, shortened: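 Genetically altered yeast, compound exposure, growth inhibition relative to vehicle.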
# [4] = NCI Yeast Anticancer Drug Screen. Data for the cln2 rad14 strain (AID 165);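 note: 0% = growth equal to vehicle treated cultures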; details: S. cerevisiae cln2 rad14 strain, stronger effect = higher value
# Procedure, shortened: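 Compounds are applied to the cln2 rad14 yeast strain, and growth is then compared with that of vehicle-treated cultures to give inhibition.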
# [5] = NCI Yeast Anticancer Drug Screen. Data for the bub3 strain (AID 167); details: S. cerevisiae bub3 mutant strain, stronger effect = higher value
# Procedure, shortened: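 Yeast carrying a defined mutation is treated with each compound, and growth is compared with that of vehicle-exposed cells to give inhibition.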
# [6] = NCI Yeast Anticancer Drug Screen. Data for the mlh1 rad18 strain (AID 175); details: S. cerevisiae mlh1 rad18 strain growth inhibition, stronger effect = higher value
# Procedure, shortened: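 Read-out is yeast growth inhibition, calculated against vehicle-only controls. The compound was applied to a strain engineered with DNA damage repair alterations.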
# [7] = at 5.0 µM (retest, dose inferred, filed as 0.5)
# [8] = at 50.0 µM (retest, dose inferred, filed as 5.0)
Structure (SMILES),"growth inhibition [1, 7]","growth inhibition [1, 8]",growth inhibition ([1]; at 50.0 µM),"growth inhibition [2, 7]","growth inhibition [2, 8]",growth inhibition ([2]; at 50.0 µM),"growth inhibition [3, 7]","growth inhibition [3, 8]",growth inhibition ([3]; at 50.0 µM),"growth inhibition [4, 7]","growth inhibition [4, 8]",growth inhibition ([4]; at 50.0 µM),"growth inhibition [5, 7]","growth inhibition [5, 8]",growth inhibition ([5]; at 50.0 µM),"growth inhibition [6, 7]","growth inhibition [6, 8]",growth inhibition ([6]; at 50.0 µM)
O=C(/C=C/c1cccnc1)c1ccccc1,2% (inactive),48% (inactive),9.2% (inactive) and 25.8% (inactive),0% (inactive),67% (inactive),-9.2% (inactive) and 41.6% (inactive),-1% (inactive),65% (inactive),-15.7% (inactive) and 61.4% (inactive),5% (inactive),14% (inactive),15.1% (inactive) and 3.65% (inactive),0% (inactive),40% (inactive),-10% (inactive) and 25.5% (inactive),4% (inactive),36% (inactive),-21.9% (inactive) and 69.2% (inactive)
CCCCCCCCCCCCCCCCCC(=O)OC(Cc1ccccc1)C(=O)O (centres undefined),1% (inactive),-2% (inactive),33.9% (inactive),1% (inactive),2% (inactive),18% (inactive),1% (inactive),-15% (inactive),15.7% (inactive),2% (inactive),-9% (inactive),26.2% (inactive),1% (inactive),2% (inactive),35.7% (inactive),0% (inactive),-1% (inactive),32.9% (inactive)
CCCCN(C(=O)CCl)c1ccccc1,2% (inactive),13% (inactive),50.3% (inactive),-1% (inactive),9% (inactive),19.1% (inactive),-4% (inactive),3% (inactive),54.2% (inactive),1% (inactive),5% (inactive),20% (inactive),-9% (inactive),-16% (inactive),34.9% (inactive),0% (inactive),10% (inactive),73.7% (active)
CCC(C)(C)c1cc(O)c(C(C)(C)CC)cc1O,10% (inactive),88% (active),0.35% (inactive) and 93.2% (active),3% (inactive),67% (inactive),-22.4% (inactive) and 93.3% (active),-3% (inactive),91% (active),11.3% (inactive) and 88% (active),18% (inactive),84% (active),-15.2% (inactive) and 84.8% (active),23% (inactive),91% (active),20.2% (inactive) and 92.3% (active),10% (inactive),81% (active),9.45% (inactive) and 91.8% (active)
O=[N+]([O-])C1=C(c2ccccc2)SC=C(c2ccccc2)S1,6% (inactive) and -1% (inactive),13% (inactive) and -6% (inactive),24% (inactive) and 71.5% (active),-6% (inactive) and 10% (inactive),-3% (inactive) and 1% (inactive),13.4% (inactive) and 82.9% (active),3% (inactive) and 22% (inactive),-1% (inactive) and -5% (inactive),31.6% (inactive) and 84.7% (active),18% (inactive) and 1% (inactive),64% (inactive) and -4% (inactive),54.9% (inactive) and 89.1% (active),48% (inactive) and 50% (inactive),80% (active) and 28% (inactive),12.4% (inactive) and 84.8% (active),-9% (inactive) and 17% (inactive),-10% (inactive) and -3% (inactive),57.5% (inactive) and 85.9% (active)
O=C1C=CC(=O)c2c1ccc1c3ccccc3n(Cc3ccccc3)c21,27% (inactive),84% (active),73% (active),38% (inactive),90% (active),71.2% (active),41% (inactive),90% (active),59% (inactive),19% (inactive),49% (inactive),38% (inactive),52% (inactive),92% (active),76% (active),47% (inactive),90% (active),25.1% (inactive)
C=CCC(O)c1ccc(C(C)C)cc1 (centres undefined),3% (inactive),7% (inactive),18.9% (inactive) and -7.9% (inactive),1% (inactive),-3% (inactive),-7.55% (inactive) and -1.05% (inactive),-2% (inactive),1% (inactive),-5.65% (inactive) and 13.1% (inactive),-3% (inactive),0% (inactive),-5% (inactive) and 16.4% (inactive),10% (inactive),16% (inactive),-2.85% (inactive) and -2.2% (inactive),0% (inactive),7% (inactive),15.4% (inactive) and -13.9% (inactive)
COC1OC2COC(c3ccccc3)OC2C(O)C1OS(=O)(=O)c1ccc(C)cc1 (centres undefined),-3% (inactive),1% (inactive),46.5% (inactive) and 3.9% (inactive),0% (inactive),51% (inactive),46.4% (inactive) and 2.7% (inactive),-7% (inactive),46% (inactive),74.6% (active) and 16.9% (inactive),-10% (inactive),-8% (inactive),31.8% (inactive) and -1.35% (inactive),-3% (inactive),2% (inactive),32.3% (inactive) and -1.1% (inactive),-1% (inactive),49% (inactive),63.1% (inactive) and 0.65% (inactive)
Cc1ccc(C(C)C)c2c1CN(CCN1COc3c(C(C)C)ccc(C)c3C1)CO2,-3% (inactive),2% (inactive),-3.9% (inactive),0% (inactive),3% (inactive),6.8% (inactive),-3% (inactive),-1% (inactive),-13.8% (inactive),-4% (inactive),1% (inactive),-11.2% (inactive),-1% (inactive),-2% (inactive),-2.95% (inactive),-1% (inactive),4% (inactive),-8.65% (inactive)
O=C(O)CCN1c2ccccc2Sc2ccccc21,1% (inactive) and -19% (inactive),31% (inactive) and 27% (inactive),35% (inactive) and 69.4% (inactive),-22% (inactive) and -12% (inactive),40% (inactive) and 48% (inactive),13.3% (inactive) and 52% (inactive),-5% (inactive) and -16% (inactive),46% (inactive) and 41% (inactive),27.9% (inactive) and 69.6% (inactive),-8% (inactive) and 13% (inactive),58% (inactive) and 52% (inactive),84.3% (active) and 54.4% (inactive),-15% (inactive) and -16% (inactive),51% (inactive) and 48% (inactive),64.9% (inactive) and 39.2% (inactive),-7% (inactive) and -39% (inactive),56% (inactive) and 35% (inactive),42.5% (inactive) and 54.9% (inactive)
COC(=O)C#CC(=O)OC,14% (inactive),96% (active),32% (inactive) and -2.9% (inactive),14% (inactive),99% (active),9.8% (inactive) and 77.9% (active),-15% (inactive),84% (active),7.05% (inactive) and 45% (inactive),21% (inactive),96% (active),17.9% (inactive) and 9.6% (inactive),-18% (inactive),99% (active),0.8% (inactive) and 74% (active),-2% (inactive),98% (active),21.8% (inactive) and 49.8% (inactive)
CC(C)OC(=S)SSC(=S)OC(C)C,5% (inactive) and 11% (inactive),99% (active) and 98% (active),99.4% (active),4% (inactive) and 0% (inactive),100% (active) and 98% (active),99.5% (active),1% (inactive) and 9% (inactive),99% (active) and 100% (active),99.3% (active),33% (inactive) and 9% (inactive),94% (active) and 84% (active),98.4% (active),7% (inactive) and 2% (inactive),99% (active) and 100% (active),99% (active),-1% (inactive) and 18% (inactive),99% (active) and 94% (active),98.3% (active)
O=c1cc[nH]cc1,2% (inactive),14% (inactive),7.55% (inactive) and 26.5% (inactive),-3% (inactive),-7% (inactive),-8.8% (inactive) and 56.6% (inactive),-5% (inactive),2% (inactive),2.3% (inactive) and 16.9% (inactive),3% (inactive),5% (inactive),1% (inactive) and 24.7% (inactive),1% (inactive),-6% (inactive),12.3% (inactive) and 23.3% (inactive),0% (inactive),6% (inactive),-7.05% (inactive) and 81.5% (active)
